Experimental data as given in PubChem BioAssay AID1159580 (chemical genetic matrix, 2015).
Values joined by “and” are separate entries in the source; they are usually repeats but may differ in a detail not shown here. Identical values can stand only once. About 2,000 (36%) of roughly 5,500 compounds were called active. Inconclusive results (about 18%) are left out. Cut-off read from the data, not from the text of the source: active = normalized growth mostly below about 0.91 (no sharp cut-off); inconclusive = no clear call, values can overlap the other calls; inactive = mostly above about 0.92. The list shows a part of the results.

Assay: chemical genetic growth profiling, strain panel (AID 1159580);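 note: tested at 20 µM; growth read once vehicle control cultures reached saturation at 30 °C; 1 = growth at the plate median or of vehicle wells; lower values mean less growth of the strain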
Conditions: growth OD

Measured: normalized growth

Cc1ccccc1C(OCCN(C)C)c1ccccc1 (stereo not given)
inactive: S. cerevisiae deletion strains, locus YJR075W, strain HOC1, stronger effect = lower value 0.986 and 0.988 | S. cerevisiae deletion strains, locus YKL009W, strain mrt4, stronger effect = lower value 0.999 | S. cerevisiae deletion strains, locus YKL068W, stronger effect = lower value 0.996 | S. cerevisiae deletion strains, locus YKL085W, strain MDH1 (second series), stronger effect = lower value 1 | S. cerevisiae deletion strains, locus YKL085W, strain MDH1, stronger effect = lower value 1 | S. cerevisiae deletion strains, locus YKL160W, strain elf1, stronger effect = lower value 1.01 | S. cerevisiae deletion strains, locus YKL190W, strain CNB1, stronger effect = lower value 0.996 | S. cerevisiae deletion strains, locus YKR001C, strain vps1, stronger effect = lower value 1.03 | S. cerevisiae deletion strains, locus YKR026C, strain gcn3, stronger effect = lower value 1.01 | S. cerevisiae deletion strains, locus YKR091W, strain srl3, stronger effect = lower value 1.01 | S. cerevisiae deletion strains, locus YLL001W, strain dnm1, stronger effect = lower value 1 | S. cerevisiae deletion strains, locus YLL026W, stronger effect = lower value 1.01 | S. cerevisiae deletion strains, locus YLL041C, strain sdh2, stronger effect = lower value 0.998 | S. cerevisiae deletion strains, locus YLR027C, strain aat2, stronger effect = lower value 0.994 | S. cerevisiae deletion strains, locus YLR039C, strain RIC1, stronger effect = lower value 1.14 | S. cerevisiae deletion strains, locus YLR058C, strain SHM2, stronger effect = lower value 0.996 | S. cerevisiae deletion strains, locus YLR102C, strain apc9, stronger effect = lower value 1 | S. cerevisiae deletion strains, locus YLR113W, strain HOG1, stronger effect = lower value 0.956 | S. cerevisiae deletion strains, locus YLR221C, strain rsa3, stronger effect = lower value 1.01 | S. cerevisiae deletion strains, locus YLR258W, strain gsy2, stronger effect = lower value 1 | S. cerevisiae deletion strains, locus YLR262C, strain YPT6 (second series), stronger effect = lower value 1.05 | S. cerevisiae deletion strains, locus YLR262C, strain YPT6, stronger effect = lower value 1.13 | S. cerevisiae deletion strains, locus YLR268W, strain sec22, stronger effect = lower value 1.05 | S. cerevisiae deletion strains, locus YLR320W, strain mms22, stronger effect = lower value 1.02 | S. cerevisiae deletion strains, locus YLR330W, strain CHS5, stronger effect = lower value 1.01 | S. cerevisiae deletion strains, locus YLR342W, strain FKS1 (second series), stronger effect = lower value 1 | S. cerevisiae deletion strains, locus YLR342W, strain FKS1, stronger effect = lower value 1.03 | S. cerevisiae deletion strains, locus YLR357W, strain rsc2, stronger effect = lower value 1.01 | S. cerevisiae deletion strains, locus YLR370C, strain arc18, stronger effect = lower value 1 | S. cerevisiae deletion strains, locus YLR371W, strain rom2, stronger effect = lower value 1.01 | S. cerevisiae deletion strains, locus YLR384C, strain iki3, stronger effect = lower value 1.01 | S. cerevisiae deletion strains, locus YLR418C, strain cdc73, stronger effect = lower value 0.94 | S. cerevisiae deletion strains, locus YML016C, strain PPZ1, stronger effect = lower value 1 | S. cerevisiae deletion strains, locus YML032C, strain rad52, stronger effect = lower value 1.01 | S. cerevisiae deletion strains, locus YML120C, strain ndi1, stronger effect = lower value 1.01 | S. cerevisiae deletion strains, locus YML124C, strain tub3, stronger effect = lower value 1 | S. cerevisiae deletion strains, locus YMR058W, strain fet3, stronger effect = lower value 0.977 | S. cerevisiae deletion strains, locus YMR078C, strain ctf18, stronger effect = lower value 1.01 | S. cerevisiae deletion strains, locus YMR125W, strain sto1, stronger effect = lower value 1.01 | S. cerevisiae deletion strains, locus YMR129W, stronger effect = lower value 1.01 | S. cerevisiae deletion strains, locus YMR205C, strain PFK2, stronger effect = lower value 1.02 | S. cerevisiae deletion strains, locus YMR223W, strain ubp8, stronger effect = lower value 0.997 | S. cerevisiae deletion strains, locus YMR231W, strain pep5, stronger effect = lower value 0.998 | S. cerevisiae deletion strains, locus YMR263W, strain SAP30, stronger effect = lower value 0.985 | S. cerevisiae deletion strains, locus YMR307W, strain GAS1, stronger effect = lower value 1.01 | S. cerevisiae deletion strains, locus YNL067W, strain RPL9B, stronger effect = lower value 0.994 | S. cerevisiae deletion strains, locus YNL071W, strain lat1, stronger effect = lower value 1 | S. cerevisiae deletion strains, locus YNL128W, strain TEP1, stronger effect = lower value 1 | S. cerevisiae deletion strains, locus YNL153C, strain GIM3, stronger effect = lower value 1.01 | S. cerevisiae deletion strains, locus YNL175C, strain NOP13, stronger effect = lower value 1 | S. cerevisiae deletion strains, locus YNL183C, strain NPR1, stronger effect = lower value 0.945 | S. cerevisiae deletion strains, locus YNL197C, strain WHI3, stronger effect = lower value 1 | S. cerevisiae deletion strains, locus YNL209W, strain ssb2, stronger effect = lower value 1 | S. cerevisiae deletion strains, locus YNL224C, strain SQS1, stronger effect = lower value 0.994 | S. cerevisiae deletion strains, locus YNL233W, strain BNI4, stronger effect = lower value 1.01 | S. cerevisiae deletion strains, locus YNL248C, strain rpa49, stronger effect = lower value 1.01 | S. cerevisiae deletion strains, locus YNL250W, strain rad50, stronger effect = lower value 0.989 | S. cerevisiae deletion strains, locus YNL271C, strain bni1, stronger effect = lower value 1.01 | S. cerevisiae deletion strains, locus YNL298W, strain CLA4, stronger effect = lower value 1.03 | S. cerevisiae deletion strains, locus YNL307C, strain MCK1, stronger effect = lower value 1.02 | S. cerevisiae deletion strains, locus YNL322C, strain KRE1 (second series), stronger effect = lower value 1.03 | S. cerevisiae deletion strains, locus YNL322C, strain KRE1, stronger effect = lower value 0.997 and 0.999 | S. cerevisiae deletion strains, locus YNR049C, strain mso1, stronger effect = lower value 1.02 | S. cerevisiae deletion strains, locus YNR052C, strain pop2, stronger effect = lower value 1.01 | S. cerevisiae deletion strains, locus YOL006C, strain TOP1, stronger effect = lower value 0.986 | S. cerevisiae deletion strains, locus YOL012C, strain htz1 0.949 | S. cerevisiae deletion strains, locus YOL147C, strain pex11, stronger effect = lower value 1.01 | S. cerevisiae deletion strains, locus YOR001W, strain rrp6, stronger effect = lower value 0.994 | S. cerevisiae deletion strains, locus YOR061W, strain CKA2, stronger effect = lower value 1 | S. cerevisiae deletion strains, locus YOR069W, strain VPS5, stronger effect = lower value 1 | S. cerevisiae deletion strains, locus YOR070C, strain gyp1, stronger effect = lower value 0.996 | S. cerevisiae deletion strains, locus YOR080W, strain dia2, stronger effect = lower value 0.996 | S. cerevisiae deletion strains, locus YOR083W, strain WHI5 (second series), stronger effect = lower value 1 | S. cerevisiae deletion strains, locus YOR083W, strain WHI5, stronger effect = lower value 1.02 | S. cerevisiae deletion strains, locus YOR106W, strain vam3, stronger effect = lower value 1.03 | S. cerevisiae deletion strains, locus YOR136W, strain idh2, stronger effect = lower value 0.988 | S. cerevisiae deletion strains, locus YOR144C, strain elg1, stronger effect = lower value 1 | S. cerevisiae deletion strains, locus YOR184W, strain ser1, stronger effect = lower value 1.03 | S. cerevisiae deletion strains, locus YOR231W, strain MKK1, stronger effect = lower value 0.961 | S. cerevisiae deletion strains, locus YOR265W, strain rbl2, stronger effect = lower value 0.994 | S. cerevisiae deletion strains, locus YOR270C, strain vph1, stronger effect = lower value 0.972 | S. cerevisiae deletion strains, locus YOR290C, strain snf2, stronger effect = lower value 1.03 | S. cerevisiae deletion strains, locus YOR316C, strain cot1, stronger effect = lower value 1 | S. cerevisiae deletion strains, locus YPL051W, strain arl3, stronger effect = lower value 0.994 | S. cerevisiae deletion strains, locus YPL078C, strain atp4, stronger effect = lower value 1 | S. cerevisiae deletion strains, locus YPL106C, strain sse1, stronger effect = lower value 1.02 | S. cerevisiae deletion strains, locus YPL240C, strain hsp82, stronger effect = lower value 0.982 | S. cerevisiae deletion strains, locus YPL241C, strain CIN2, stronger effect = lower value 1 and 0.994 | S. cerevisiae deletion strains, locus YPL256C, strain CLN2, stronger effect = lower value 0.933 | S. cerevisiae deletion strains, locus YPR119W, strain clb2, stronger effect = lower value 1 | S. cerevisiae deletion strains, locus YPR141C, strain kar3, stronger effect = lower value 0.994 | S. cerevisiae deletion strains, locus YPR163C, strain tif3, stronger effect = lower value 1.01 | S. cerevisiae deletion strains, locus YPR167C, strain met16, stronger effect = lower value 1 | S. cerevisiae deletion strains, strain wtn01, stronger effect = lower value 1.02 | S. cerevisiae strains, strain wild type, stronger effect = lower value 0.989
